In the supplement of paper PMC12632987:

T1: USP38, Q8NB14
T1 chain: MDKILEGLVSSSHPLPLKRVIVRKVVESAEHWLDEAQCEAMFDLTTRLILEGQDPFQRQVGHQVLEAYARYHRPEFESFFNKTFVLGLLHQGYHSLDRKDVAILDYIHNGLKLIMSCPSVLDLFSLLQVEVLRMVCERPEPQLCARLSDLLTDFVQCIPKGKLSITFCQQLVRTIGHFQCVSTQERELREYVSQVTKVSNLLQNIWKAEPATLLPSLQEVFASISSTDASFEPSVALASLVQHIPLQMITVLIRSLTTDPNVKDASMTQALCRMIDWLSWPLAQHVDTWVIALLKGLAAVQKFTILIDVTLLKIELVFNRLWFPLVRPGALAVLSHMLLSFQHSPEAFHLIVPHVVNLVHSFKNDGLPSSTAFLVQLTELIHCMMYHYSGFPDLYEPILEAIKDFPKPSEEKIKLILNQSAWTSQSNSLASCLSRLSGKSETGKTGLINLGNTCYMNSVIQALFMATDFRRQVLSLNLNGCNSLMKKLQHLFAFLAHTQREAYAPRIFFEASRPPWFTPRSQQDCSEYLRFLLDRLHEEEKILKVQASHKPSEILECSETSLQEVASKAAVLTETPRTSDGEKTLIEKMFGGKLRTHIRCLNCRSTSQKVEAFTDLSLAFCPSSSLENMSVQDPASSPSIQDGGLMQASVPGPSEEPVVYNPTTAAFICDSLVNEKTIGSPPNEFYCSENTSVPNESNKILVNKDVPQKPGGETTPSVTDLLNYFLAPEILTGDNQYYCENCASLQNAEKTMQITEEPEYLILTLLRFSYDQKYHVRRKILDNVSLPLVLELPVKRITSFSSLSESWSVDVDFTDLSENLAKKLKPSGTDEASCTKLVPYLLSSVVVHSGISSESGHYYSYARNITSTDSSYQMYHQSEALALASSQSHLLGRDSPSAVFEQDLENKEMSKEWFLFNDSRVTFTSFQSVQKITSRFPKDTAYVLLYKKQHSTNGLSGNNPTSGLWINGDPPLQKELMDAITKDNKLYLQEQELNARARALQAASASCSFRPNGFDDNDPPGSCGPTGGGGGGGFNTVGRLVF

B1: usp_38_diff_out_18_28_371 (protein)
chain: SAAERAALEARLAALEAELDALIDELVELAKEVYEEHADDEEKLALLDAAWDALGRAAGLLRRARELLREGGDPAEVAALLDAAEAALAEAKALLAELKK
B2: usp_38_diff_out_18_28_373 (protein)
chain: SEEEREELKKRLEELEKRLDELIDRYVELANRVYEEHPDDEEKLRLLDEAADALGEAAYHLREARRLLREGGPPEEVKKELEKAEEALKKAEELLKELEE
B3: usp_38_diff_out_18_28_387 (protein)
chain: MEKEREELKKELEELRKRLDELIDRATEEATRALTAHPDDEEVWELIDRLFDTLGEAAAALNRARELLRAGGPLEEVKKELEKARKALEEAERLLEELEA
B4: usp_38_diff_out_18_28_382 (protein)
chain: AAAEREKLEAELKKLEAELNKLIDEATELATKKLTEHPDDEEVWKLVDELFDALGKAAAALNRARELLRAGGPAEEVKKALEEAEKYMKEAKKLMEELKK
B5: usp_38_diff_out_18_28_365 (protein)
chain: SEEERRELERRLEELTRRLDELIDEATEAATEALTAHPDDEEVWELVDRLFDALGAAAAALNRARELLREGGPLEEVEEELEEAERHLREAERLLEELRE
B6: usp_38_diff_out_18_28_390 (protein)
chain: EEEERERLERRLRELERELDALIDEATAAITEALTAHPDDEEVWALVDALLDSLGRAAAALNEARRLLAEGGPLEEVERALEEAERHLREAKALLAELKA
B7: usp_38_diff_out_18_28_379 (protein)
chain: EEARREELERRLEELRRRLDELIDEATEAATEALTAHPDDEEVWELVDELFDTLGRAAAALERARRLLREGGPLEEVERALEEAERHLEEAEELLEELEE
B8: usp_38_diff_out_18_28_391 (protein)
chain: SSAERERLERELERLERELDELIDEATAVATEKLEEHPDDEEVWRLIDELFDALGRAARALSEARRLLREGGPPEEVERALEEARRHLERARELLEELKE
B9: usp_38_diff_out_18_28_369 (protein)
chain: SAAERAALEAELAALTARLDALIDEATAEATRRLTEHPDDEEVWELVDELFDALGAAAAALREARELLREGGPLAEVQAALDRARAALARAEALLAELKA
B10: usp_38_diff_out_18_28_386 (protein)
chain: EEERRRELERELRELERRLDELIDEAVAAATEALEAHPDDEEVWALVDELFDTLGRAAAALREARELLRAGGPLEEVERALREAREALERAERLLAELKA
B11: usp_38_diff_out_18_28_394 (protein)
chain: SAAERAALEAELAALEAELDALIDEATKAATEALTANPDSEEVWALVDALFDALGAAAAALRRARELLRAGGPLAEVQAALDEARKHLAEAKKLLKELKA
B12: usp_38_diff_out_18_28_364 (protein)
chain: SAAERAALEAELKALTAELDALIDEATEVATEKLTEHPDDEEVWELVDKLFDALGAAAAALNKARELLREGGPLEEVKKQLAKAKEALAEAKKLLEELKK
B13: usp_38_diff_out_18_28_375 (protein)
chain: SAATRAALEAELAALEARLDALIDEYVALANRVYEEHPDDAEALALLDAAADALGAAAAALAEARRLLRAGGDPAEVRARLAEARAALAEAEALLAQLKA
B14: usp_38_diff_out_18_28_388 (protein)
chain: SEEEREELRERLEELEKRLDALIDEATAVATAALTAHPDSAEVQALVAELFDALGAAAAALRRARELLRRGGPLEEVREALEEAERHLEEAERLLAELRA
B15: usp_38_diff_out_18_28_380 (protein)
chain: AEEERRRLEEELEALKAELDALITEATALATAKLEAHPDDAEVWALVDALFDALGAAAAALERARELLRAGAPPEEVRAALAEARAHIAEARALMAQLAA
B16: usp_38_diff_out_18_28_370 (protein)
chain: SEEERERLEERLAALKAELDALIDRATAAATAALEAHPDDAEVWALIDALFDALGAAAAALNEARRLLREGGDLEEVERLLEQAEAHLAQARALLAQLEA
B17: usp_38_diff_out_18_28_384 (protein)
chain: DAAERAALEKELEELRKRLDELIDRAVEAATAALEAHPDDEAVWALVDALFDTLGAAAAALNEARALLKAGGDPAEVKAALEEARKALAEAERLLAELEA
B18: usp_38_diff_out_18_28_377 (protein)
chain: MEEERERLERELEELRERLDELIDEATEASLKKLEEEPDSEEVWELIDRLFDALGAAAAALREARELLKAGGPLEEVQRLLEEARRHLEEAERLLEELKE
B19: usp_38_diff_out_18_28_393 (protein)
chain: SEERRKELEERLKALEAELDALITEATAVATERLEAHPDDEAVWELVDALFDALGAAAAALREARELLRAGGDLEEVEALLDQAEAALAEAKALLAELKA
B20: usp_38_diff_out_18_28_366 (protein)
chain: SMEEREKLEKELEELKKELDALIDEATALATEALTAHPDDEEVWALVDELFDSLGKAAAHLNRARELLREGGPLEEVEKELKEAKEHLEKAKELLAKLKA
B21: usp_38_diff_out_18_28_368 (protein)
chain: SEEERRELERRLEELTKRLDELIDEATAESTRALTAHPDDEAVWALVDALFDALGAAAAALNRARELLREGGPLEEVQKELDRAEAALKEAEALLAELKA
B22: usp_38_diff_out_18_28_383 (protein)
chain: AEAERAELEKRLEELEKELNELIDEATEAATEKLEAEPDSEEVWELVDELFDELGKAAAKLREARELLRAGAPAEEVQKALEEAEEHLKRAKELLEELKE
B23: usp_38_diff_out_18_28_374 (protein)
chain: SEEEREELERRLRELEERLDELIDEYVELAERVYLEHPDDAEKLALLDAAADALGAAAYHLREARRLLREGGDPEEVERELEKAEEALEEAERLLEELKA
B24: usp_38_diff_out_18_28_378 (protein)
chain: AAAERAALEAELAALRAELDALIDEATEAATRALEAHPDDEEVWALVDELFDTLGAAAAALNEARRLLKEGGDLAEVKAALAAARDALARARELLAELKA
B25: usp_38_diff_out_18_28_376 (protein)
chain: SAAERARLEAELAALRAELDALIDEATATATEALEAHPDSEEVWALIDALFDALGAAAAALEEARRLLRAGGPLAEVQALLDRAREHLRRARELLAELKA
B26: usp_38_diff_out_18_28_381 (protein)
chain: AEARRAELERRLEELLRELNELIDEATKLATEKLTEHPDDEEVWELVDRLFDELGRAAAHLREARELLRAGAPAEEVEKELREAEEHLKRAKELLKELEA
B27: usp_38_diff_out_18_28_372 (protein)
chain: SAAERAALEARLAALEAELNALIDEFVELAERVYEERADDEEALALLDRAWDALGAAAAALNRARELLREGGPAAEVQAQLDAAEAALAEAKALLAELKA
B28: usp_38_diff_out_18_28_395 (protein)
chain: MEEERAKLEEELKKLEKELNELIDRATAAATAALTAHPDDADVWALVDALFDSLGAAAYHLREARELLREGGPLEEVKKELEKAKEHLKEAKALLAELEA
B29: usp_38_diff_out_18_28_367 (protein)
chain: SAAARAAAEARLAALTAELDELIDEATAEATAALTAHPDDAAVWALVDALFDALGAAAAALNRARELLREGGPLEEVEAALAQAEAELARARELLAQLRA
B30: usp_38_diff_out_18_28_389 (protein)
chain: AAAARAALEAELAALRAELDALIDEATELATRKLEEHPDDEEVWELVDRLFDALGRAAAHLEEARRLLREGGDLAAVQAELDAARAALAEAKRLLEELKA
B31: usp_38_diff_out_18_28_392 (protein)
chain: MEEERERLERELEELRRRLDELIDEATAVATAKLEEHPDDEEVWALIDELFDALGAAAQALREARELLREGGDPEEVRRKLEEARRALEEAERLLAELKA
B32: usp_38_diff_out_18_28_385 (protein)
chain: MEEERKKLEEELEKLKKELDKLIDEAVELATAALEAHPDDEAVWALVDALFDALGAAAAALNRARELLKAGGDPEEVKKELDKARAALKEAKALLAELKA

Biological target: T1, USP38, Q8NB14
Experiment: median log2 fold change of GCK-ALFA target abundance (FLAG IP / Myc IP barcode read proportion) (log2 ratio); each designed protein is fused to an ALFA-tag nanobody in HEK293 cells to bring the named protein to FLAG-tagged glucokinase (GCK); Myc marks an untargeted standard; higher = target protein stabilised (more abundant)
Conditions: target protein: 3xFLAG-MCP-GCK-ALFA reporter; HEK293 landing pad (RPLP)
In short: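 Sequencing of reverse-transcribed, amplified circular RNA barcodes from anti-FLAG and anti-Myc immunoprecipitates provided the readout for an ALFA-nanobody-fused binder library recombined into HEK293 landing-pad cells. Those cells were induced with 2 μg mL^−1 doxycycline, transfected with a plasmid expressing a FLAG-tagged target and a Myc-tagged standard, and lysed after 48 h. Target abundance is the per-binder median log2 ratio of FLAG to Myc barcode read proportions. Only barcodes at a proportion of ≥10^−7 in both replicates and binders with ≥3 barcodes per replicate were kept, with a 10^−6 pseudocount added before the two replicates were pooled.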
With B1 the “median log2 fold change” value was -0.371. B2 was tested, and the “median log2 fold change” value was 0.0573. For B3, the “median log2 fold change” value was -0.291. With B4 the “median log2 fold change” value was 0.595. In the case of B5, the “median log2 fold change” value is reported as 0.239. In the case of B6, the “median log2 fold change” value is reported as 0.124. For B7, the “median log2 fold change” value was -0.355. In the case of B8, the “median log2 fold change” value is reported as -0.315. With B9 the “median log2 fold change” value was 0.292. B10 was tested, and the “median log2 fold change” value was -0.0533. In the case of B11, the “median log2 fold change” value is reported as -0.118. In the case of B12, the “median log2 fold change” value is reported as 0.391. B13 was tested, and the “median log2 fold change” value was -0.238. In the case of B14, the “median log2 fold change” value is reported as 0.11. For B15, the “median log2 fold change” value was -0.0972. In the case of B16, the “median log2 fold change” value is reported as 0.0316. For B17, the “median log2 fold change” value was 0.0029. For B18, the “median log2 fold change” value was -0.388. For B19, the “median log2 fold change” value was -0.136. In the case of B20, the “median log2 fold change” value is reported as -0.062. For B21, the “median log2 fold change” value was 0.199. For B22, the “median log2 fold change” value was -0.0589. In the case of B23, the “median log2 fold change” value is reported as -0.302. For B24, the “median log2 fold change” value was -0.0434. In the case of B25, the “median log2 fold change” value is reported as -0.0614. B26 was tested, and the “median log2 fold change” value was -0.371. For B27, the “median log2 fold change” value was -0.142. With B28 the “median log2 fold change” value was -0.179. In the case of B29, the “median log2 fold change” value is reported as 0.0424. In the case of B30, the “median log2 fold change” value is reported as -0.314. With B31 the “median log2 fold change” value was -0.26. In the case of B32, the “median log2 fold change” value is reported as -0.282.
